Compound activity from PubChem.
The list is not random: actives were taken first. Their share in the collection is about 5.4%.
VACV mCherry inh: vaccinia inhibition (mCherry reporter); Vaccinia virus mCherry reporter infection, fluorescence; AID 720579; Potency, µM (doses to about 36.5 µM), without a hit: at the top dose activity change, negative = inhibition, hits mostly inhibitors; 310,000 compounds, 0.63% hits; calls by dose curve; tested in A549 cells; note: nearly all actives have a fitted effect of over 35% in size
VACV Venus inh: inhibitors of vaccinia virus (Venus reporter). Vaccinia virus Venus reporter expression, fluorescence. Potency, µM (doses to about 36.5 µM), for inactives: top-dose activity change, negative = inhibition, hits mostly inhibitors. 330,000 compounds, 0.46% hits; calls by dose curve; tested in A549 cells; note: nearly all actives have a fitted effect of over 30% in size
Marburg entry inh: Marburg virus entry inhibition; Marburg virus pseudotyped entry inhibition, cell reporter; Potency, µM (highest dose often 37.8 µM), without a hit: at the top dose activity change, negative = inhibition, actives largely listed as inhibitors; 300,000 compounds, 1.8% hits; AID 540276; calls by dose curve; tested in HEK293 cells
Sm TGR block: blocks Schistosoma mansoni thioredoxin glutathione reductase; purified TGR, DTNB reduction, TNB absorbance 405 nm; AID 485364; Potency, µM (doses to about 114 µM), for inactives: at the top dose activity change, negative = inhibition, actives largely listed as inhibitors; Q962Y6; 360,000 compounds, 3% hits; active = well fitted inhibition curve with a large enough effect; inconclusive = small, poorly fitted or top-dose-only effect; inactive = no such curve, though single readings can be large or run the other way; note: nearly all actives have a fitted effect of over 60% in size
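Kinetic colorimetric format: TGR-catalysed, NADPH-driven DTNB reduction monitored via TNB absorbance. Enzyme dispensed at 20 nM; compound exposure 15 min at room temperature before reaction start.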
LASV entry inh: Lassa virus entry inhibition; Lassa virus pseudotype entry inhibition, cell reporter; Potency, µM (doses to about 37.9 µM), for inactives: at the top dose activity change, negative = inhibition, usual class: inhibitors; 300,000 compounds, 1.2% hits; calls by dose curve; tested in HEK293 cells; note: nearly all actives have a fitted effect of over 50% in size
FMDV antiviral: foot and mouth disease virus antiviral activity | FMDV antiviral cell-based qHTS | Potency, µM (series often up to 57.9 µM), without a hit: at the highest dose activity change, negative = inhibition, hits mostly inhibitors | 410,000 compounds, 1.2% hits | AID 1159524; calls by dose curve; tested in HEK293T cells; note: read-out not given here; nearly all actives have a fitted effect of over 45% in size
Active calls of the source: *; i = inactive; ? = inconclusive; . = no result shown; ! = a repeat was not active; [ ] = another dose, or the depositor's remark. % is set by controls: 0 for no effect and ±100 for the full control effect; potency is the fitted concentration of half-maximal effect.

SMILES	VACV mCherry inh	VACV Venus inh	Marburg entry inh	Sm TGR block	LASV entry inh	FMDV antiviral
CCOC(=O)C(NC(=O)c1cccc(Cl)c1)(Nc1sc2c(c1C(N)=O)CCC2)C(F)(F)F (configuration not stated)	.	.	-29%	40µM*	?	?
C=CCN(C(=O)CSC1=NC(=O)CN1C(C)=O)c1nc(C)c(-c2ccccc2)s1	?	?	-17%[46.1 µM]	4.5µM*	12%	-1%
Cc1cc(NC(=O)CN(C)S(=O)(=O)c2ccc(-c3ccc(=O)[nH]n3)s2)ccc1Br	.	.	.	-1%	.	?
CC(C)[C@@H](OCc1ccccc1)[C@H](C)CON=C1[C@H]2CCn3c(=O)n(-c4ccccc4)c(=O)n3[C@@H]2[C@H](O)[C@@H]2O[C@H]12	.	.	25%[14.2 µM]	.	.	.
COc1ccccc1CNC(=O)CSc1ccc(-c2sc(-c3ccccc3)nc2C)nn1	-11%	-24%	.	0%	-28%[46.1 µM]	-18%
CCOC(=O)C1C(=O)C=C(c2cccc(NS(C)(=O)=O)c2)CC1c1ccco1 (configuration not stated)	-19%	-14%	2%	32µM*	-2%	-18%
O=C(NC(=S)Nc1ccc(S(=O)(=O)Nc2nccs2)cc1)c1ccc(F)cc1	-19%	-4%	8%	28µM*	2%	39%
CCOC(=O)C(=O)N/N=C/c1ccco1	-14%[7.34 µM]	0%[7.34 µM]	17%[46.1 µM]	2%	7%	11%
Cc1ccc2[nH]c(=O)c3cc(C(=O)N(CCCOC(C)C)Cc4ccco4)sc3c2c1	?	?	10µM*	-21%	.	?
COc1cccc(OC)c1CN1CCC2(CCC(CNC(=O)c3ccccc3)O2)CC1 (configuration not stated)	-13%	3%	.	.	.	-11%
Cn1c(C(=O)N2CCN(c3nc4ccccc4s3)CC2)cc2sccc21	.	.	-28%	-16%	-1%	?
O=C(c1ccco1)N1CCN(CCCCN2C(=O)c3ccccc3C2=O)CC1	i	2%	?	-12%	8%	.
Cc1ccc(/C=N/Nc2ccc3ccccc3n2)o1	?	?	1.3µM*	-34%	5µM*	-17%
COc1ccccc1CCNC(=O)C(=O)NCC(c1ccco1)S(=O)(=O)c1ccccc1 (configuration not stated)	-7%	-13%	.	35µM*	-15%[46.1 µM]	-28%
CCOc1ccc(N2C(=O)CC(N3CCN(c4ccccc4F)CC3)C2=O)cc1 (configuration not stated)	-6%	-15%	-9%	-29%	-1%	-11%
NC[C@H](Cc1ccccc1)NCCCCC1CCCCC1	?	-4%	.	-6%	.	-16%
Cc1ccc(OCCCCNC(C)(C)C)c([N+](=O)[O-])c1	-13%	-9%	16µM*	-8%	-1%	-21%
O=C(NC1CCCCC1)c1ccc(Cn2cc(Br)cn2)o1	.	-20%	-23%	45µM*	-4%	-2%
CCC(C)n1c(O)c(C(c2ccccn2)c2c(O)n(C(C)CC)c(=S)[nH]c2=O)c(=O)[nH]c1=S (configuration not stated)	-13%	-6%	-10%	?	0%	.
Cc1nnc(N2CCC(C(=O)NCc3ccc(N(C)C)cc3)CC2)c2nn(-c3ccccc3)c(C)c12	13µM*	13µM*	.	-7%	?	-7%
Oc1ccc(-c2n[nH]c(C(F)(F)F)c2-c2ccccc2)c(O)c1	?	?	?	2%	?	20µM*
COCCn1c(SCC(=O)NCc2ccco2)nnc1C(C)C	-12%	-10%	23%	45µM*	?	-12%
Cc1cccc(C)c1NC(=O)CCCn1c(=O)c2cccn2c2ccccc21	3%	2%	.	-14%	6%[46.1 µM]	-18%
CC(C)CN1C(=O)N[C@@](NC(=O)c2cccnc2)(C(F)(F)F)C1=O	.	.	19%	.	.	.
CCn1nc(C)cc1C(=O)NC1CCCc2c1cnn2-c1ccc(C)c(C)c1 (configuration not stated)	-29%	?	?	3%	?	10µM*
SMILES	VACV mCherry inh	VACV Venus inh	Marburg entry inh	Sm TGR block	LASV entry inh	FMDV antiviral
CCOC(=O)N1CCN(Cc2cc(=O)oc3ccc4ccccc4c23)CC1	.	-5%	-17%	-14%	-15%	20µM*
Cc1ccccc1Nc1nc(N2CCOCC2)nc(N2CCOCC2)n1	i	-7%	6.3µM*	-13%	-29%[46.1 µM]	-26%
CCn1cnc2c(Nc3cccc(Cl)c3)nc(N[C@@H]3CCCC[C@@H]3N)nc21	.	.	12µM*	.	8.2µM*	.
CN1c2cccc3cccc(c23)N(C)C1c1cccs1	-5%	-3%	?	-28%	-12%	0%
Nc1ccc2c(c1)C/C(=C/c1ccco1)C2=O	?	-5%	?	16µM*	1%	-7%
COc1ccc2cc3cc(C(=O)NCCC(C)C)oc3nc2c1	i	-6%	10%	3%	3.5µM*	7%
O=C(Cn1nc(CNc2ccc(Cl)cc2)[n+]2c1CCCCC2)c1ccccc1	-3%	-6%	12%	-2%	0%	-4%
Cc1cccc(OCC(=O)Nc2cc(NC(=O)COc3cccc(C)c3C)cc(C(=O)O)c2)c1C	.	.	.	1%	.	60%
CCOc1ccc(C2C=C(c3ccccc3)Nc3ncnn32)cc1 (configuration not stated)	.	.	-3%	79µM*	.	.
CCCS(=O)(=O)c1c(S(=O)(=O)CCC)c2c(N)cccn2c1C(=O)c1ccc(Br)cc1	?	-19%	?	?	?	4%
CCc1cc2c(nc1CC)CCN(CCC(C)=NO[C@H](C)c1cn([C@H](CO)Cc3ccccc3)nn1)C2	.	.	-16%[14.2 µM]	.	.	.
CC(=O)Nc1ccc(N2CCN(Cc3ccccc3)CC2)cc1	.	.	.	6%	.	-8%
Cc1ccc(N2CCN(C(=O)c3cn(C)c4ccc(S(=O)(=O)N5CCC(C)CC5)cc4c3=O)CC2C)cc1 (configuration not stated)	?	?	-7%[46.1 µM]	5%	-2%[46.1 µM]	0%
O=C(COC(=O)c1ccc(Cl)cc1[N+](=O)[O-])NNC(=O)c1cccs1	-8%	-2%	-3%	56µM*	?	2%
Cc1ccc(-n2nc3c(c2NC(=O)CC(C)C)CS(=O)C3)cc1 (configuration not stated)	i	9%	.	50µM*	.	-12%
COC(=O)[C@@H]1C[C@]2(OC(=O)c3ccccc3)C=CC(=O)C[C@@H]2N1C(=O)OCc1ccccc1	i	-11%	?	-12%	7.3µM*	22µM*
COC(=O)c1ccc(NC(=O)c2nc(S(=O)(=O)Cc3cccc(C)c3)ncc2Cl)cc1	?	?	?	6.3µM*	?	28µM*
C=C1C(=O)O[C@@H]2[C@H]3O[C@]3(C)CCC=C(C)CC[C@@H]12	.	.	22µM*	.	9.2µM*	-19%
